{"source": "PubChem BioAssay AID651957", "about": "(The Scripps Research Institute Molecular Screening Center, 2012)", "note": "Hit rate of the full screen: of about 370,000 compounds, about 620 (0.17%) were called active. Many of the other results were omitted from the sample, so actives are more common in it than they were. Values without a mark were called inactive.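 How the source made its calls: active means inhibition above the mean inhibition of all tested compounds plus 3 SD, set per campaign (cut at about 52% in these data); inactive means the rest.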", "data": [{"biological_target": "Nuclear receptor coactivator 2 (Homo sapiens) (UniProt Q15596)", "sequence (Q15596 whole entry, looked up, the tested form may be a part)": "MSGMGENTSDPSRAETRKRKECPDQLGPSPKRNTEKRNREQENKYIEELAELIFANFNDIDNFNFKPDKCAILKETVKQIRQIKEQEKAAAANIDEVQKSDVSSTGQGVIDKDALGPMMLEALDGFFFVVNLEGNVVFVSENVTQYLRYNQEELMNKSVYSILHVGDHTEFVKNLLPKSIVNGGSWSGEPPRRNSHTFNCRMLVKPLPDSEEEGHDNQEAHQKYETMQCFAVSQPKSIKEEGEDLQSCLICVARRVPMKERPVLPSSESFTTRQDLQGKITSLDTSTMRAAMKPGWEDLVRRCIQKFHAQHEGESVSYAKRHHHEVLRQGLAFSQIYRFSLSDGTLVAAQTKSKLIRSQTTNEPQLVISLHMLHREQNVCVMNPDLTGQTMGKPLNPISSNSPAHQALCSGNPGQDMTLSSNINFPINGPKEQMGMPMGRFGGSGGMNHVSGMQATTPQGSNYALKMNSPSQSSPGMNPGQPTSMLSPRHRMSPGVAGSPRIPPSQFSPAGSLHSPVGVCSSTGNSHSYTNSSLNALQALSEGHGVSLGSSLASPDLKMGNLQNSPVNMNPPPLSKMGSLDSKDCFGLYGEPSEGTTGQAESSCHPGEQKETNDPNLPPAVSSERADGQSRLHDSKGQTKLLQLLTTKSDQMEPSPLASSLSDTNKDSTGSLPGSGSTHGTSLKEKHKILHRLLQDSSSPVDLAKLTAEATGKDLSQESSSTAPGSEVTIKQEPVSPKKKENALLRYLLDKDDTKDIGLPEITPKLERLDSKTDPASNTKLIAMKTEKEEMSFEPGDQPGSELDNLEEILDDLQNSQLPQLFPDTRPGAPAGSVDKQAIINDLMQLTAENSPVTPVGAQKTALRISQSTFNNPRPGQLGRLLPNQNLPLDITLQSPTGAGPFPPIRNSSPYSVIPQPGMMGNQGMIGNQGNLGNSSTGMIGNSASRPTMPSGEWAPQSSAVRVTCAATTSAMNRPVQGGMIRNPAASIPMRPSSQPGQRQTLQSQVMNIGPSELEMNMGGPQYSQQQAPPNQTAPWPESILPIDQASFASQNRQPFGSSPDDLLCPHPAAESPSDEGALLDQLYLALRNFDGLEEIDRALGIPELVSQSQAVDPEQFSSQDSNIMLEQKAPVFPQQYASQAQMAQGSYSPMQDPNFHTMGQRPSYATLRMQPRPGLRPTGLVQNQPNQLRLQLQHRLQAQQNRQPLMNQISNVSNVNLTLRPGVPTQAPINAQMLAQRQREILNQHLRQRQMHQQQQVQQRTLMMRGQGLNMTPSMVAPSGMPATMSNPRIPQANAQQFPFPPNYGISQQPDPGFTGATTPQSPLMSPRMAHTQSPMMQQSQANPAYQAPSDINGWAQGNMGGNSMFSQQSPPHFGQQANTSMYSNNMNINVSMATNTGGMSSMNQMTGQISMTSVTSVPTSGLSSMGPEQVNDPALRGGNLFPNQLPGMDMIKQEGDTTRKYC", "experiment": "decrease of SRC2 fusion reporter luminescence – cell-based, SRC2 inhibitor project, primary screen (AID 651957);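 further: 0% = DMSO treated cells and 100% = cells given Gossypol at 36 µM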", "settings": "HEK293 GAL4-SRC2 luciferase reporter, at 9 µM, hits give high values", "values": [{"smiles": "CCC(C)(O)C(=O)OC1C(=O)OC2CC3C(C)=CC(=O)C(O)C3(C)C3C4(O)OCC23C1C(C)C4O", "note": "(stereo not given)", "inhibition": "74.8% (active)"}, {"smiles": "CCN1CCN(C(=O)Cc2coc3cc(C)cc(C)c23)CC1", "inhibition": "-5.27%"}, {"smiles": "C[C@]12CC[C@H](O)C[C@H]1CC[C@@H]1C2CC[C@]2(C)[C@@H](C3=CC(=O)OC3)[C@@H](O)C[C@]12O", "note": "(stereo not given in full)", "inhibition": "10.7%"}, {"smiles": "COC1C(O)C(C)OC(OC2CCC3(C=O)C(CCC4C3CCC3(C)C(C5=CC(=O)OC5)CCC43O)C2)C1O", "note": "(stereo not given)", "inhibition": "55% (active)"}, {"smiles": "O=C(COc1ccc2ccccc2c1)N1CCN(Cc2ccncc2)CC1", "inhibition": "9.05%"}, {"smiles": "CC(C)n1c(=O)c(C=Nc2ccc(Br)cc2)c(O)n(Cc2ccco2)c1=O", "inhibition": "8.44%"}, {"smiles": "COP(=O)(Sc1ccccc1)C(Cc1ccccc1)NC(=O)OCc1ccccc1", "note": "(stereo not given)", "inhibition": "2.58%"}, {"smiles": "Cc1ccccc1CCC[C@@H](CC1CCCCC1)CN(C)C(=O)Oc1ccccc1", "inhibition": "-0.22%"}, {"smiles": "Brc1ccc2c(c1)CNCc1cnnn1-2", "inhibition": "-46.2%"}, {"smiles": "CC1([N+](=O)[O-])COP(=O)(Nc2ccc(F)cc2)OC1", "note": "(stereo not given)", "inhibition": "-54.9%"}]}]}
